# ± gives the standard deviation.
# Tested on: MILI (PIWIL2) piRISC loaded with piRNA #1 (26 nt);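 note: 1 nM active piRISC with 0.1 nM target library at 33 °C single turnover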
# Experiment: pre-steady-state target cleavage rate (min^-1); guide: piRNA #1 5'p-UGAGGUAGUAGGUUGUAUAGUAUCCA; higher = faster piRNA-guided slicing of the target
# Conditions: auxiliary factor: 500 nM mouse GTSF1
# Method in brief: (§1)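 In this Cleave-'n-Seq assay, uncleaved targets were sequenced and normalised to depth and to weakly complementary targets. They came from a transcribed, DNA-blocked target RNA library […] mixed with 1 nM active affinity-purified piRISC carrying one synthetic guide, with or without 500 nM GTSF1 partner protein, in HEPES–potassium acetate buffer at 33 °C for 0–8 or 0–960 min. After three trials were pooled and k3 was capped at 0.0001 min^-1, the pre-steady-state cleavage rate was obtained from a burst-and-steady-state fit.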
row,Sequence,pre-steady-state target cleavage rate
1,GGAGACGAUACUAUACAACCUAGAUCCUCA,0.00708 ± 0.0033
2,GGAGUGGAUACUAUACAACCUACACCUCA,0.00292 ± 0.0021
3,GGAGACGAUACUAUAGAACCUACUACCUCA,0.184 ± 0.015
4,GGAGACGUUUCUAUACAACCUACUACCUCA,0.105 ± 0.013
5,GGAGAGGAUACUAUCAACCUACUACCUCA,0.154 ± 0.01
6,GGAGACGAUACUAUACGACCUACUACCUCA,0.0963 ± 0.012

# Tested on: EfPiwi piRISC loaded with piRNA #1 (26 nt)
# Experiment: pre-steady-state target cleavage rate (min^-1); auxiliary factor: 500 nM Ephydatia muelleri Gtsf1; guide: piRNA #1 5'p-UGAGGUAGUAGGUUGUAUAGUAUCCA; MIWI and MILI are mouse PIWI proteins and EfPiwi is from a freshwater sponge; tags in brackets are library labels; higher = faster piRNA-guided slicing of the target
# Conditions: not given
# Method in brief: as §1
row,Sequence,pre-steady-state target cleavage rate
1,GGAGACCAUAGAAUACAACCUACUACCUCA,0.00684 ± 0.0033
2,GGAGAGAUACUAUACAACCUACUACCUCA,0.121 ± 0.054
3,GGAGACCAUACUAUACAACCUACUACUCA,0.00387 ± 0.0024
4,GGAGACGAUACUAUAGAACCUAGUACCUCA,0.0018 ± 0.0015
5,GGAGACCUAUGAAUAGAACCUUCUACCUCA,< 0.0001
6,GGAGACCAUACUAUACAACCUAGUAGCUCA,0.00225 ± 0.0017
7,GGAGAGGAUACUAUACACACCUACUACCUCA,0.00541 ± 0.0039
8,GGAGACGAAACUAUACAACCAACUACCUCA,0.0068 ± 0.0036
9,GGAGACCUAAUUAUACAACCUACUACCUCA,0.0144 ± 0.0065
10,GGAGACGAUACUAUACAACCUUACUACCUCA,0.00805 ± 0.0039
11,GGAGACGAUACUAUACAACCUAGAUCCUCA,0.00272 ± 0.0017
12,GGAGUGGAUACUAUACAACCUACACCUCA,0.00338 ± 0.0018
13,GGAGACGAUACUAUAGAACCUACUACCUCA,0.00433 ± 0.0017
14,GGAGUGGAUACUAUACAACCUACUACCUGA,0.0069 ± 0.0028
15,GGAGACGAUGCUAUACAACCUACUACCUCA,0.00734 ± 0.0042
16,GGAGACGUUUCUAUACAACCUACUACCUCA,0.0117 ± 0.0062
17,GGAGAGGAUACAAUACAACCUACAACCUCA,0.00231 ± 0.0018
18,GGAGACCUAUGAUAUGUACCAACUACCACA,< 0.0001
19,GGAGAGGAUACUAUCAACCUACUACCUCA,0.0088 ± 0.0053
20,GGAGUGGAUACUAUACACACCUACUACCUCA,0.0105 ± 0.005

row,Sequence,pre-steady-state target cleavage rate
1,GGAGUGGAUGACUAUACAACCUACUACCUCA,0.00475 ± 0.0037
2,GGAGAGGUACUAUACAACCUACUACCUCA,0.00824 ± 0.0048
3,GGAGACGAUACAUAUACAACCUACUACCUCA,0.00804 ± 0.0033
4,GGAGACGAUAGUAAACAACCUACUACCUCA,0.00554 ± 0.004
5,GGAGACCUAUGAUAUGUACCCACUACCUCA,< 0.0001
6,GGAGACCAUACUAUACGAACCUACUACCUCA,0.0108 ± 0.0042
7,GGAGUGGAUACUAUACAACCUACUAGCCUCA,0.00369 ± 0.0017
8,GGAGACGAUACUAUACAUACCUACUACCUCA,0.00857 ± 0.0043
9,GGAGUCGAUACUAUACAACCUACUACCACA,0.0037 ± 0.0015
10,GGAGACGAUACUAUACGACCUACUACCUCA,0.0807 ± 0.028
11,GGAGUGGAUACUAUACAACCUACUACCCUCA,0.00587 ± 0.002
12,GGAGUGCAUACUAUACAACCUAGUACCUCA,0.00414 ± 0.0018
13,GGAGACCUAACUAUACAACGUACUACCUCA,0.00454 ± 0.0022
14,GGAGACCAUACUAUUACAACCUACUACCUCA,0.0115 ± 0.0046
15,GGAGUGGAUACUAUACAACCUACUUCCACA,0.00294 ± 0.0024
16,GGAGAGGAUACUAUACAACCUAGUACGUCA,0.0044 ± 0.0019
17,GGAGUGGAUACUAUACAACCUAGUACCUGA,0.00271 ± 0.001
18,GGAGACGAUACUUAUACAACCUACUACCUCA,0.0473 ± 0.017
19,GGAGUGGAUACUAUACAACCUUACUACCUCA,0.00695 ± 0.0034
20,GGAGAGGAUACUAUACAACCUACUUCGUCA,0.00697 ± 0.0031

# From the supplement of paper PMC10338343
